# Test results as given in PMC7862700, “An all-to-all approach to the identification of sequence-specific readers for epigenetic DNA modifications on cytosine”.
# How the values were obtained:
# Experiment in all cases: DAPPL (digital affinity profiling via proximity ligation, sequencing); 10 mM Tris-HCl pH 7.5, 50 mM NaCl, 1 mM DTT, 4% glycerol, room temperature, 30 min; GST-TFs on glutathione beads, 16-mer random dsDNA library, 0.1% formaldehyde crosslink after washing; high values mean tight binding
# Details in all cases: protein: recombinant; tags: N-terminal GST; dsDNA, one strand shown
# FLI1 = biological target: T1, FLI1 (Homo sapiens, UniProt Q01543 1-452)
# T1 sequence: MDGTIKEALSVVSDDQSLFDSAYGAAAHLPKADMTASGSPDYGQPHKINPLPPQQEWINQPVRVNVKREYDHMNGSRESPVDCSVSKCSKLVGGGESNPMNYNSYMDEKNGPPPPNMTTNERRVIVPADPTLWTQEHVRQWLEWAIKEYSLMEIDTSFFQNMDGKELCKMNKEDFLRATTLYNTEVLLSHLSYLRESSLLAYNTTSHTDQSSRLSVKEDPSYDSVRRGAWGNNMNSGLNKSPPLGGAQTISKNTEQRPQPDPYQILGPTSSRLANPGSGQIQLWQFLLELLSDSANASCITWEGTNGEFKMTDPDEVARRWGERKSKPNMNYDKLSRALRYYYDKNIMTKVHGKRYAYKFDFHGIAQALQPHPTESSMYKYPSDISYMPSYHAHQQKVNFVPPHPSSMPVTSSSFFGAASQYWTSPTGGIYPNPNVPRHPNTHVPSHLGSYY
# How it was run: (§1)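 After expression in yeast as GST fusions, human transcription factors were bound to glutathione beads, DNA-barcoded and mixed with a tag-only sample. The pools were incubated with 200 nmole of a 16-mer random double-stranded DNA library in Tris/NaCl/DTT/glycerol buffer (30 min, room temperature), washed and crosslinked with 0.1% formaldehyde. Proximity ligation with BsaI/T4 ligase ran for 1 h at 37 °C, before PCR amplification and sequencing on an Illumina NextSeq500. Binding signal is a hexamer's read frequency for a factor divided by its frequency for the tag-only sample.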
# ELK1 = biological target: T2, ELK1 (Homo sapiens, UniProt P19419 1-428)
# T2 sequence: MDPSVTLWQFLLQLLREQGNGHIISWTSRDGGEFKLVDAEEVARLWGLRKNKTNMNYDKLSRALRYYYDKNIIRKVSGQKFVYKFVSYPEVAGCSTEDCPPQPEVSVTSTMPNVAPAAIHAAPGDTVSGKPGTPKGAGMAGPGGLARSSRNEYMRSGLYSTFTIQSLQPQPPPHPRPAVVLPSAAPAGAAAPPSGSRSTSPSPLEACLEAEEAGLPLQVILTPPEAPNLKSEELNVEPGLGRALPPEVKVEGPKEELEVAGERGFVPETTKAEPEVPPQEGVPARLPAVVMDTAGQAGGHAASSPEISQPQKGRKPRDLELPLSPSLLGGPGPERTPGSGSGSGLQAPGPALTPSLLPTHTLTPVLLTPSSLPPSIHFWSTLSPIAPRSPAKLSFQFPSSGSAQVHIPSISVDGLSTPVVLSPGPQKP
# How it was run: as §1
# GABPA = biological target: T3, GABPA (Homo sapiens, UniProt Q06546 1-454)
# T3 sequence: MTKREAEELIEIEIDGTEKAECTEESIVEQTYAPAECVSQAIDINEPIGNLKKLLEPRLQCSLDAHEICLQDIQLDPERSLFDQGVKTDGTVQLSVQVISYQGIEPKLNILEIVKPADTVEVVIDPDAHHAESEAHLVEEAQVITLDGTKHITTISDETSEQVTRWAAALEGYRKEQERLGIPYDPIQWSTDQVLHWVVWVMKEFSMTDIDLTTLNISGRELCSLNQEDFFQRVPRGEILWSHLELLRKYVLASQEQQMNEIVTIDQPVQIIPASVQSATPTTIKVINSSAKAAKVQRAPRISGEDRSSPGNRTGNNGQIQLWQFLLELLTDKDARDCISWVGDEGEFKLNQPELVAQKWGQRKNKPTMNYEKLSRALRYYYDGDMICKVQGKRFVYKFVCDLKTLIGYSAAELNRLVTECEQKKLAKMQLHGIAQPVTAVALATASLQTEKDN
# How it was run: as §1
# ERG = biological target: T4, ERG (Homo sapiens, UniProt P11308 1-479)
# T4 sequence: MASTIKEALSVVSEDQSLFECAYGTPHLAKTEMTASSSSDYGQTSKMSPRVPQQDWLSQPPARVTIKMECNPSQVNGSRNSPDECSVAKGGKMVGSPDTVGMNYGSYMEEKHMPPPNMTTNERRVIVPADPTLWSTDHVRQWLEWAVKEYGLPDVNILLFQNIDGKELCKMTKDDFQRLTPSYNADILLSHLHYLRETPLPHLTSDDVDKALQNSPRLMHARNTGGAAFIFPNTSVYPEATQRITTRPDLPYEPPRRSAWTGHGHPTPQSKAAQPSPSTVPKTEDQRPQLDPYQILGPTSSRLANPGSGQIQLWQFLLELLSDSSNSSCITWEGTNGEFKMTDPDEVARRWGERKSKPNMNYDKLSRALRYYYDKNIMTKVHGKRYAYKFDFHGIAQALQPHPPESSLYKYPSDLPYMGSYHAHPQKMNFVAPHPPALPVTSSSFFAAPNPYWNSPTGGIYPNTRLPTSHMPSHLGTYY
# How it was run: as §1
# ELF1 = ELF1 (Homo sapiens, UniProt P32519 1-619)
# How it was run: as §1
# EHF = biological target: T5, EHF (Homo sapiens, UniProt Q9NZC4 1-300)
# T5 sequence: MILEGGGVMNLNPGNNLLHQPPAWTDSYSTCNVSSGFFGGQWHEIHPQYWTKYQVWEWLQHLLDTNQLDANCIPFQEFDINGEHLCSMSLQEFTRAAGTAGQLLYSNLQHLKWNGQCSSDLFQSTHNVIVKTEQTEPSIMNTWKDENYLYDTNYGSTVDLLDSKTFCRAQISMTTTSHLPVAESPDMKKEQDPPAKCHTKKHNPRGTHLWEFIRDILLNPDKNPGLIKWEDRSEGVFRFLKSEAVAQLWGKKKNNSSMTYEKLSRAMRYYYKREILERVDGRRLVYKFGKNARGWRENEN
# How it was run: as §1
# SPI1 = SPI1 (Homo sapiens, UniProt P17947 1-270)
# How it was run: as §1
# SPIB = SPIB (Homo sapiens, UniProt Q01892 1-262)
# How it was run: as §1
# ELK3 = biological target: T6, ELK3 (Homo sapiens, UniProt P41970 1-407)
# T6 sequence: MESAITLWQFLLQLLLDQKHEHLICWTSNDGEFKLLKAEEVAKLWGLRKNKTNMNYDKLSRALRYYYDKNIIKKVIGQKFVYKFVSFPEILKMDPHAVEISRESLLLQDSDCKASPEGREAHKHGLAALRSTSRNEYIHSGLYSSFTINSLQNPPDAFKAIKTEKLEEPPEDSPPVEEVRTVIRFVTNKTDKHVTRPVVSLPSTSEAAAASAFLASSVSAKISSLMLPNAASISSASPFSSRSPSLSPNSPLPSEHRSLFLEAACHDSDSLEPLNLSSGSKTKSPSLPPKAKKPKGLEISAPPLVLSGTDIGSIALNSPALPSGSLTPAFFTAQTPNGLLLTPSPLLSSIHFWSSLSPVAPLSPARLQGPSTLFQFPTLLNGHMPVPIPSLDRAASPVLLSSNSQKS
# How it was run: as §1
# FEV = biological target: T7, FEV (Homo sapiens, UniProt Q99581 1-238)
# T7 sequence: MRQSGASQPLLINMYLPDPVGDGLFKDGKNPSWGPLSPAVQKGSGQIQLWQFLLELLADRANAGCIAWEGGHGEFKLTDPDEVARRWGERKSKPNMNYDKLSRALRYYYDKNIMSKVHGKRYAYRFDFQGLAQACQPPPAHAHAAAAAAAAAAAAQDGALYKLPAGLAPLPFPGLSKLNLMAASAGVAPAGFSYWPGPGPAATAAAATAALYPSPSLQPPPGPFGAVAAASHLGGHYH
# How it was run: as §1
# ETV5 = ETV5 (Homo sapiens, UniProt P41161 1-510)
# How it was run: as §1
# SPIC = biological target: T8, SPIC (Homo sapiens, UniProt Q8N5J4 1-248)
# T8 sequence: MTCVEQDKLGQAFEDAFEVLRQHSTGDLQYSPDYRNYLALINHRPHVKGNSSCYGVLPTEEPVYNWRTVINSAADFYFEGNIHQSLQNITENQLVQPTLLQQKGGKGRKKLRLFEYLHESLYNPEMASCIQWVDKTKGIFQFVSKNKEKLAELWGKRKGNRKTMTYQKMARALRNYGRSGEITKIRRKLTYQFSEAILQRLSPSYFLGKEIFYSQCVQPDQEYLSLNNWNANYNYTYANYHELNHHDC
# How it was run: as §1
# ELF4 = ELF4 (Homo sapiens, UniProt Q99607 1-663)
# How it was run: as §1
# ELK4 = biological target: T9, ELK4 (Homo sapiens, UniProt P28324-2 1-405)
# T9 sequence: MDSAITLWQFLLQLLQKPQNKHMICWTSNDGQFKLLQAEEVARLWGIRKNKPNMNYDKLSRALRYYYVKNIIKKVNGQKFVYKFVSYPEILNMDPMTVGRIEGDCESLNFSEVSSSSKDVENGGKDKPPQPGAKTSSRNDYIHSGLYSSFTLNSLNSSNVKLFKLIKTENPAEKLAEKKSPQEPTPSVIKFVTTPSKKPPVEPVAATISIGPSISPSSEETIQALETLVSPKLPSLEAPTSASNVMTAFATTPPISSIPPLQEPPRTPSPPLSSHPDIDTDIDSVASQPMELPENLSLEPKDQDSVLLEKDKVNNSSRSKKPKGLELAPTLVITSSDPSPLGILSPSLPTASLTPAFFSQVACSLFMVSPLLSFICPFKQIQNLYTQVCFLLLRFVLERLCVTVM
# How it was run: as §1
# ETV2 = biological target: T10, ETV2 (Homo sapiens, UniProt O00321 1-342)
# T10 sequence: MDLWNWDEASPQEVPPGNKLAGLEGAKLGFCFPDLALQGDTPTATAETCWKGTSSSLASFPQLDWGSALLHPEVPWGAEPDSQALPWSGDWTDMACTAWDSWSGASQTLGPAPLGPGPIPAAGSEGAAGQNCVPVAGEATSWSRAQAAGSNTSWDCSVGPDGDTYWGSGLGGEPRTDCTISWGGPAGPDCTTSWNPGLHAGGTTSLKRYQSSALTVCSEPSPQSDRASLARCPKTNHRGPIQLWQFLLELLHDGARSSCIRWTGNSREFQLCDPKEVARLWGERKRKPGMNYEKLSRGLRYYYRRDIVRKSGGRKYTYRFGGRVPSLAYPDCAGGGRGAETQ
# How it was run: as §1
# ELF3 = biological target: T11, ELF3 (Homo sapiens, UniProt P78545 1-371)
# T11 sequence: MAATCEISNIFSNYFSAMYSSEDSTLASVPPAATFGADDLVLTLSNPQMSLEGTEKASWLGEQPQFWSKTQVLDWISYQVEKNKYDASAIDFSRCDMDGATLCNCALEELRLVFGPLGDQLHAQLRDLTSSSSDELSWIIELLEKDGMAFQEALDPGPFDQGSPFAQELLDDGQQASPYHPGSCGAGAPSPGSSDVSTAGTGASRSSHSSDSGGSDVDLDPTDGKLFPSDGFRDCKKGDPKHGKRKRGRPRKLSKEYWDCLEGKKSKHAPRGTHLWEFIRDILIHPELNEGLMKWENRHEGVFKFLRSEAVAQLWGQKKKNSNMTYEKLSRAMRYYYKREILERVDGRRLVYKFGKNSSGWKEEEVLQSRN
# How it was run: as §1
# ETV1 = ETV1 (Homo sapiens, UniProt P50549 1-477)
# How it was run: as §1
# Sequence of ETV1 (P50549 whole entry): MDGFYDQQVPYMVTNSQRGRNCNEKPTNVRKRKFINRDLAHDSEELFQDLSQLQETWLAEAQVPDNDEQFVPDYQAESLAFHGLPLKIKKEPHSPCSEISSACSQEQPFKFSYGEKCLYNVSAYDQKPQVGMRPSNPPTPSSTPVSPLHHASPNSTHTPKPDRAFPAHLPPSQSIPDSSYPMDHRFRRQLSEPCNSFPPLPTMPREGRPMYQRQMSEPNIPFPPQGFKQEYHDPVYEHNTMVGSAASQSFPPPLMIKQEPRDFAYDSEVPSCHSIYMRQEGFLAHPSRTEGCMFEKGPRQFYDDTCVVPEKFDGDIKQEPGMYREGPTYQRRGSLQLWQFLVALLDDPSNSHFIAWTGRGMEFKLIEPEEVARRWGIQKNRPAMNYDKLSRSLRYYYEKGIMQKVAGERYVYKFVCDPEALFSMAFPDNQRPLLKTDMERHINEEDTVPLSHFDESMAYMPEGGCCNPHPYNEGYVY
# Sequence of ETV5 (P41161 whole entry): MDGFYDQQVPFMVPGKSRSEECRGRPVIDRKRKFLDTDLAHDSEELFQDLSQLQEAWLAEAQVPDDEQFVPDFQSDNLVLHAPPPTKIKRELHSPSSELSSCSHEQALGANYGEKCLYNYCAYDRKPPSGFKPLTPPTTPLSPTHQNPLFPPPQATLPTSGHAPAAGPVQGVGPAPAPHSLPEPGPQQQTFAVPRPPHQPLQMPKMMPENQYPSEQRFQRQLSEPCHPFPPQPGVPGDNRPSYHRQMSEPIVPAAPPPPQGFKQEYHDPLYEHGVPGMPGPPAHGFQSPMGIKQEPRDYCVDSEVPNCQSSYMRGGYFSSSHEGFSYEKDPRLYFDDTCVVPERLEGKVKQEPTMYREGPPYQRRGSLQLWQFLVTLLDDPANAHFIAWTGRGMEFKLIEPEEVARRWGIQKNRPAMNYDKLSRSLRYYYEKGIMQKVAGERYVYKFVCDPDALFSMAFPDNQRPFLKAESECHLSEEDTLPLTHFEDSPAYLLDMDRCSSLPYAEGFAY
# Sequence of ELF1 (P32519 whole entry): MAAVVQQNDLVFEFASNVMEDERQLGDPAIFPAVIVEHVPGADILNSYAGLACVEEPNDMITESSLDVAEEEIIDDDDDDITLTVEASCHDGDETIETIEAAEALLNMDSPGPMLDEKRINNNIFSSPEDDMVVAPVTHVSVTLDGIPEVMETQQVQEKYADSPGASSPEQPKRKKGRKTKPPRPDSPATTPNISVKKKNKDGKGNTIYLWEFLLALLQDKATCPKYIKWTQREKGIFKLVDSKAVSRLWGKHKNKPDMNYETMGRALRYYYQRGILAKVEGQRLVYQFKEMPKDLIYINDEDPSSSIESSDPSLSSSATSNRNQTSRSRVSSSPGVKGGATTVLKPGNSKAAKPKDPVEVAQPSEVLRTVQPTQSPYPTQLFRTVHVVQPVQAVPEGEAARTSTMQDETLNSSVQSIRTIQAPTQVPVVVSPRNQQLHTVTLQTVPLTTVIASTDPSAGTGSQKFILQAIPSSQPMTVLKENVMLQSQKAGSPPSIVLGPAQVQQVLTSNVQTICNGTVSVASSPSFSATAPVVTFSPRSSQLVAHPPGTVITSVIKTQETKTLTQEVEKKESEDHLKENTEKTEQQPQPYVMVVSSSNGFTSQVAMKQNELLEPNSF
# Sequence of SPIB (Q01892 whole entry): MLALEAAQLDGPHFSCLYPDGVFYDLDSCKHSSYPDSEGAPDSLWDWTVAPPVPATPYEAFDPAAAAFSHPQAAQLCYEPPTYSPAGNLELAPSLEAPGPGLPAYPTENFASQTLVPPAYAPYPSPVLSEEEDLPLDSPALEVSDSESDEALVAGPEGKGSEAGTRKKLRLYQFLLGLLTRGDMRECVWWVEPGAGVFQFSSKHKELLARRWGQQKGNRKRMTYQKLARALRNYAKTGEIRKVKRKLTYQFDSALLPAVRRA
# Sequence of ELF4 (Q99607 whole entry): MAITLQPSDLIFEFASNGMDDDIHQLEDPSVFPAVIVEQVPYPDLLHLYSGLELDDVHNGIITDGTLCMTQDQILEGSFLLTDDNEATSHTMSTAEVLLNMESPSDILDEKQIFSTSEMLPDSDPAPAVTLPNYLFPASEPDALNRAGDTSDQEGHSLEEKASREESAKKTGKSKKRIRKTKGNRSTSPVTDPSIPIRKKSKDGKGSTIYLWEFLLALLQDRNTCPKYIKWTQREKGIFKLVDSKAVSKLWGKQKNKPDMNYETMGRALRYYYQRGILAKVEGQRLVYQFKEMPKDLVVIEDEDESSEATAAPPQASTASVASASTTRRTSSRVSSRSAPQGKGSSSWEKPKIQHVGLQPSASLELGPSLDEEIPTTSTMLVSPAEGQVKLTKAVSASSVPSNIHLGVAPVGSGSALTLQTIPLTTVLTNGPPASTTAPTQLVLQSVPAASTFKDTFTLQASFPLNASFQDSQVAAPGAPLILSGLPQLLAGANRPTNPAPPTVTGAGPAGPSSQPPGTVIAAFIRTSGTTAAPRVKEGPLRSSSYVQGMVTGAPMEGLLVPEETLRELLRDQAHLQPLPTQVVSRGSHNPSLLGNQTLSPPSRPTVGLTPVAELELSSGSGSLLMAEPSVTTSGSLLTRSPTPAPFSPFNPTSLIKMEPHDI
Sequence,binding signal (FLI1),binding signal (ELK1),binding signal (GABPA),binding signal (ERG),binding signal (ELF1),binding signal (EHF),binding signal (SPI1),binding signal (SPIB),binding signal (ELK3),binding signal (FEV),binding signal (ETV5),binding signal (SPIC),binding signal (ELF4),binding signal (ELK4),binding signal (ETV2),binding signal (ELF3),binding signal (ETV1)
CACATA,"1.14 fold enrichment (6-mer frequency, TF over GST control)","1.14 fold enrichment (6-mer frequency, TF over GST control)","1.11 fold enrichment (6-mer frequency, TF over GST control)","1.14 fold enrichment (6-mer frequency, TF over GST control)","1.18 fold enrichment (6-mer frequency, TF over GST control)","1.13 fold enrichment (6-mer frequency, TF over GST control)","1.11 fold enrichment (6-mer frequency, TF over GST control)","1.06 fold enrichment (6-mer frequency, TF over GST control)","1.17 fold enrichment (6-mer frequency, TF over GST control)","1.1 fold enrichment (6-mer frequency, TF over GST control)","1.1 fold enrichment (6-mer frequency, TF over GST control)","1.07 fold enrichment (6-mer frequency, TF over GST control)","1.1 fold enrichment (6-mer frequency, TF over GST control)","1.07 fold enrichment (6-mer frequency, TF over GST control)","1.18 fold enrichment (6-mer frequency, TF over GST control)","1.11 fold enrichment (6-mer frequency, TF over GST control)","1.05 fold enrichment (6-mer frequency, TF over GST control)"
TGCATC,"1.35 fold enrichment (6-mer frequency, TF over GST control)","1.42 fold enrichment (6-mer frequency, TF over GST control)","1.38 fold enrichment (6-mer frequency, TF over GST control)","1.43 fold enrichment (6-mer frequency, TF over GST control)","1.31 fold enrichment (6-mer frequency, TF over GST control)","1.33 fold enrichment (6-mer frequency, TF over GST control)","1.42 fold enrichment (6-mer frequency, TF over GST control)","1.35 fold enrichment (6-mer frequency, TF over GST control)","1.44 fold enrichment (6-mer frequency, TF over GST control)","1.33 fold enrichment (6-mer frequency, TF over GST control)","1.39 fold enrichment (6-mer frequency, TF over GST control)","1.46 fold enrichment (6-mer frequency, TF over GST control)","1.31 fold enrichment (6-mer frequency, TF over GST control)","1.22 fold enrichment (6-mer frequency, TF over GST control)","1.33 fold enrichment (6-mer frequency, TF over GST control)","1.3 fold enrichment (6-mer frequency, TF over GST control)","1.4 fold enrichment (6-mer frequency, TF over GST control)"
